We go through 20 compounds from PubChem BioAssay (Tox21).

Structures are written as SMILES. Where “and” joins values, the source holds several entries; their conditions need not be identical. Equal entries are not always repeated. Inconclusive results are not listed. Some structures have more than one record in an assay (separate samples or runs), and their calls can disagree. Calls of active or inactive are those of the source. Calls follow the shape of the dose curve; as a rule, active = well fitted curve in the direction sought with a large enough effect in the repeat runs; inconclusive = weak or mixed curves; inactive = no such curve, though single readings can be large; an effect the other way counts as inactive or inconclusive.

Assay [1] in a line: A CellTox Green Cytotoxicity Assay to monitor cytotoxicity in HepG2 cells - 32 hour (AID 1224883). Also: nearly all actives have a fitted effect of over 50% in size. An outline of the steps:
(§1)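 Real-time, homogeneous cytotoxicity readout: dead-cell DNA staining by CellTox Green in HepG2 monolayers, fluorescence measured at timed intervals up to 40 h of continuous compound exposure.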

Assay [2] can be described thus: A CellTox Green Cytotoxicity Assay to monitor cytotoxicity in HEK293 cells - 8 hour (AID 1224884). Also: nearly all actives have a fitted effect of over 35% in size. Summed up:
(§2)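 Cytotoxicity was tracked continuously in HEK293 cells by a DNA-binding dye excluded from viable cells. Compounds were transferred in DMSO 5 h after seeding; fluorescence was recorded at intervals up to 40 h.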

Assay [3] can be described thus: qHTS RealTime-Glo MT Cell Viability Assay in HepG2 cells - 16 hour (AID 1224885). Also: nearly all actives have a fitted effect of over 50% in size. An outline of the steps: (§3)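 qHTS, HepG2, 600 cells/well, RealTime-Glo (NanoLuc + prosubstrate) added with cells; 5 h preincubation; DMSO compound addition; 37 C; luminescence at 0/8/16/24/32/40 h.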
Assay [4] in a line: qHTS RealTime-Glo MT Cell Viability Assay in HEK293 cells - 24 hour (AID 1224886). Also: nearly all actives have a fitted effect of over 50% in size. As to activity change, negative = cytotoxicity: top concentration of the series differs between compounds. Summed up: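 Assay medium contained NanoLuc luciferase plus cell-permeant prosubstrate, added with HEK293 cells at 600 cells/well. After 5 h at 37 C/5% CO2 compounds were added; plates stayed at 37 C for 40 h with serial luminescence reads.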
For orientation: Quantitative high-throughput screening tests each substance at several concentrations.

Assay [5] in a line: qHTS assay to identify small molecule antagonists of the estrogen receptor alpha (ER-alpha) signaling pathway using the BG1 cell line in the presence of 0.1 nM 17-beta-estradiol - cell viability counter screen (AID 1259241). Also: nearly all actives have a fitted effect of over 40% in size. An outline of the steps: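 VM7Luc4E2 cells (endogenous full-length ER-alpha, 4xERE-luciferase), cultured 5 days in charcoal-stripped serum, exposed to compounds with 0.1 nM 17beta-estradiol (final) for 22 hr at 37C. Viability read in same wells as live-cell protease fluorescence after 30 min.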

Assay [6] can be described thus: qHTS RealTime-Glo MT Cell Viability Assay in HEK293 cells - 8 hour (AID 1224887). Also: nearly all actives have a fitted effect of over 50% in size. As to activity change, negative = cytotoxicity: top concentration of the series differs between compounds. An outline of the steps:
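Nonlytic bioluminescent viability monitoring. HEK293 at 600 cells/well with reagent; 5 h settle; compound transfer by pintool; plates held at 37 C and read at set time points.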

Assay [7] can be described thus: A CellTox Green Cytotoxicity Assay to monitor cytotoxicity in HEK293 cells - 16 hour (AID 1224888). Also: nearly all actives have a fitted effect of over 35% in size. Summed up: as §2
The nature of assay [8]: A CellTox Green Cytotoxicity Assay to monitor cytotoxicity in HepG2 cells - 8 hour (AID 1224890). Also: nearly all actives have a fitted effect of over 45% in size. Summed up:
as §1

Assay [9] in a line: qHTS RealTime-Glo MT Cell Viability Assay in HepG2 cells - 0 hour (AID 1224889). Also: nearly all actives have a fitted effect of over 50% in size. Summed up:
as §3

The nature of assay [10]: qHTS assay to identify small molecule antagonists of the androgen receptor (AR) signaling pathway using the MDA cell line in the presence of 0.5 nM R1881 - cell viability counter screen (AID 1259242). Also: nearly all actives have a fitted effect of over 45% in size. Summed up:
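Cytotoxicity toward MDA-kb2 cells is measured by CellTiter-Fluor live-cell protease fluorescence after 16 hr compound exposure at 37C in the presence of 0.5 nM R1881 stimulator.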
% is scaled to controls: 0 for no effect and ±100 for the full control effect; potency is read from the fitted curve at half-maximal effect.

Regarding `CNCc1cc(F)ccc1Oc1ccc(Cl)c(Cl)c1`, the Potency in assay [1] was 49 µM (active); in [3], 49 µM (active); in [4] it was 38.9 µM (active). Moreover, the Potency result in assay [2] and in [5] was “inactive” in each case.
With `CCCCCCCC[P+](CCCCCCCC)(CCCCCCCC)CCCCCCCC`, the Potency in [1] is 10.9 µM (active); in assay [2] it was 10.9 µM (active); in assay [3], 17.3 µM (active); in assay [4], 1.73 µM (active); in assay [6] it was 6.13 µM (active); in [7], 10.9 µM (active). In addition, the figures for the Potency in assay [8] and in assay [5] were 17.3 µM (active) and 21.6 µM (active), respectively.
For `Cc1ccc(O)c2ncccc12`, the Potency in assay [1] is 8.49 µM (active). The Potency result in assay [2], in assay [3], in assay [6], in [7], in assay [9] and in assay [8] was “inactive” in each case. Further, the Potency result in assay [5] is “inactive”.
Take `CCCCCCCC[N+](CCCCCCCC)(CCCCCCCC)CCCCCCCC`: the Potency in [1] is 21.8 µM (active); in assay [2], 24.5 µM (active); in [3], 24.5 µM (active); in assay [4], 6.15 µM (active); in assay [6], 12.3 µM (active); in assay [7] it was 21.8 µM (active). Also, the Potency in assay [8] is 34.6 µM (active); in assay [5], 61 µM (active).
As to `Clc1ccccc1C(c1ccccc1)(c1ccccc1)n1ccnc1`, the Potency was 19.5 µM (active) and inactive in [1]; 24.5 µM (active) and inactive in assay [3]; 24.5 µM (active) in assay [6]; 49 µM (active) and inactive in [8]; 43.3 µM (active) and inactive in assay [10]. Also, the Potency entry in assay [2] and in assay [9] was “inactive” in each case.
Consider `OCCN1CCN(CC/C=C2/c3ccccc3Sc3ccc(C(F)(F)F)cc32)CC1`, for which the Potency is 15.1 µM (active) in [1]; 23.9 µM (active) in assay [2]; 23.9 µM (active) in assay [3]; 19 µM (active) in [4]; 21.3 µM (active) in [6]; 26.8 µM (active) in assay [7]. Besides, the Potency result in assay [5] is “inactive”.
For `COC(=O)C1=C(C)NC(C)=C(C(=O)OCC(C)C)C1c1ccccc1[N+](=O)[O-]` (stereo unspecified), the Potency entry in [1], in assay [2], in [7], in assay [8], in [5] and in [10] was “inactive” in each case. Also, the Potency in [3] was 43.6 µM (active); in assay [6], 21.9 µM (active); in assay [9] it was 21.9 µM (active).
For `Nc1nc2ccccc2n1Cc1ccc(F)cc1`, in assay [1], the Potency is 23.9 µM (active). For the same compound, the Potency entry in assay [2], in assay [3], in assay [6], in assay [7] and in assay [8] was “inactive” throughout.
Turning to `N=C1N=C(N)c2cc3ccccc3cc21`, the Potency in [1] is 33.4 µM (active); in [2] it was 54.9 µM (active); in assay [3] it was 38.9 µM (active); in assay [4] it was 24.5 µM (active); in assay [7], 54.9 µM (active). The Potency entry in [9] is “inactive”.
Consider `OCCN(CCO)c1nc(N2CCCCC2)c2nc(N(CCO)CCO)nc(N3CCCCC3)c2n1`, for which the Potency in [1] was 23.9 µM (active); in assay [2] it was 21.3 µM (active); in assay [7], 12 µM (active); in [8] it was 23.9 µM (active). For the same compound, the Potency entry in assay [3] and in assay [9] was “inactive” throughout.
Turning to `CCCCCCCCn1sc(Cl)c(Cl)c1=O`, the Potency in [1] is 12.3 µM (active); in [2] it was 2.45 µM (active); in assay [3] it was 4.9 µM (active); in [4], 3.89 µM (active); in [6] it was 3.47 µM (active); in assay [7], 1.95 µM (active). In addition, the figures for the Potency in assay [8] and in assay [10] were 17.4 µM (active) and 15.4 µM (active), respectively. The Potency entry in [5] was “inactive”.
For the compound `CC(C)(C)c1ccc(C(=O)O)cc1`, the Potency result in assay [1], in assay [2], in assay [3], in assay [4], in assay [7] and in [9] was “inactive” in each case. Also, the Potency entry in assay [8], in assay [5] and in [10] was “inactive” in each case.
Turning to `C[n+]1cc2c3c(ccc2c2ccc4cc5c(cc4c21)OCO5)OCO3`, the Potency in [1] is 0.585 µM (active); in assay [3] it was 0.827 µM (active); in assay [6] it was 0.465 µM (active); in assay [7], 4.65 µM (active); in assay [5], 13 µM (active); in [10] it was 10.3 µM (active). Further, the cytotoxicity increase in [2] is 16.5% [at 15.8 µM] (inactive). In addition, the activity change, negative = cytotoxicity in assay [9] is -1.39% [at 15.8 µM] (inactive).
As for `O=C1CCCc2c1cc1ccc3cccc4ccc2c1c34`, the Potency result in [1], in [2], in [3], in assay [7], in assay [9] and in [8] was “inactive” in each case. The Potency entry in assay [5] and in assay [10] was “inactive” each time. In [4], the Potency is 8.82 µM (active).
`CCCCCCCCNC(C)C(O)c1ccc(SC(C)C)cc1` (stereo unspecified): the Potency in assay [1] was 16.9 µM (active); in assay [2], 21.3 µM (active); in assay [3], 15.1 µM (active); in assay [4], 9.52 µM (active); in assay [7] it was 19 µM (active); in assay [8], 21.3 µM (active). The Potency in [10] was 23.7 µM (active).
On to `CC1=C(/C=C/C(C)=C/C=C/C(C)=C/C=O)C(C)(C)CCC1`, for which the Potency was 48.7 µM (active) in assay [1]; 48.7 µM (active) in assay [2]; 48.7 µM (active) in assay [3]; 17.3 µM (active) in [4]; 43.4 µM (active) in [7]; 60.8 µM (active) in [10]. In addition, the Potency result in [9] was “inactive”.
On to `O=c1cc(-c2ccc(O)cc2)oc2cc(O)cc(O)c12`, for which the Potency entry in assay [1] is “inactive and 38.9 µM (active)”; in assay [8], “inactive and 38.9 µM (active)”. In addition, the Potency result in assay [2], in assay [3], in [6], in assay [7], in assay [9] and in assay [5] was “inactive” in each case. Also, the Potency entry in assay [10] is “inactive”.
For `CCN(C(=O)c1cc(C)cc(OC[C@H](C)Nc2ccncc2)c1)C(C)C`, the Potency entry in assay [1], in assay [2], in assay [3], in assay [6], in assay [7] and in assay [9] was “inactive” in each case. Moreover, the Potency result in assay [8] and in assay [5] was “inactive” each time.
With `CC[C@@]1(O)C(=O)OCc2c1cc1n(c2=O)Cc2cc3c(CN(C)C)c(O)ccc3nc2-1`, the Potency in assay [1] is 8.49 µM (active); in assay [2], 26.8 µM (active); in assay [7] it was 26.8 µM (active); in [8], 23.9 µM (active). Further, the Potency result in [3], in [6] and in assay [9] was “inactive” throughout.
With `CC(NN)c1ccccc1` (stereo unspecified), the cytotoxicity increase in assay [1] was -12.7% [at 15.8 µM] (inactive); in assay [2], -1.23% [at 15.8 µM] (inactive); in assay [8], -3.04% [at 15.8 µM] (inactive). In addition, the activity change, negative = cytotoxic in assay [3] was 0.634% [at 15.8 µM] (inactive). The activity change, negative = cytotoxicity in assay [4] is -0.0571% [at 15.8 µM] (inactive); in [9] it was -3.22% [at 15.8 µM] (inactive); in assay [5], 6.27% [at 19 µM] (inactive). Also, the activity change in assay [7] is -3.48% [at 15.8 µM, stronger effect = higher value] (inactive).
